# Of roughly 7,900 targets only a part is listed; those with a hit were picked by preference. About 0.6% of all pairs of compound and target were hits. A number with no mark means an inactive call.
# Compound: Cc1sc2c(c1C)C(c1ccc(Cl)cc1)=N[C@@H](CC(=O)OC(C)(C)C)c1nnc(C)n1-2
# Experiment: log2 fold change, soluble protein after heating vs DMSO (PISA); higher = thermal stabilisation; K562 cells, 10 uM, 30 min; active = over 0.2 and 3.5 SD of the protein, either way, in both replicates (recomputed)
# Procedure, shortened: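 K562 cells at 2×10^6 cells/mL were treated for 30 min with 10 μM compound, and aliquots were heated for 3 min over 48°C-58°C before pooling. Extraction used PBS with 0.5% NP-40 at 4°C, and soluble protein was the supernatant after 21,000xg for 90 min, measured by TMTpro 16plex LC-MS/MS with channel sums equalised. Thermal stability values, relative to control samples and from duplicates, are log2 fold changes.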
# Chain of UniProt P61960 (P61960 whole entry, looked up): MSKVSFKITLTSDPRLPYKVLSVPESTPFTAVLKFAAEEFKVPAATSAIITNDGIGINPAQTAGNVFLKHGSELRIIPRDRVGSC
# Chain of UniProt O75554 (O75554 whole entry, looked up): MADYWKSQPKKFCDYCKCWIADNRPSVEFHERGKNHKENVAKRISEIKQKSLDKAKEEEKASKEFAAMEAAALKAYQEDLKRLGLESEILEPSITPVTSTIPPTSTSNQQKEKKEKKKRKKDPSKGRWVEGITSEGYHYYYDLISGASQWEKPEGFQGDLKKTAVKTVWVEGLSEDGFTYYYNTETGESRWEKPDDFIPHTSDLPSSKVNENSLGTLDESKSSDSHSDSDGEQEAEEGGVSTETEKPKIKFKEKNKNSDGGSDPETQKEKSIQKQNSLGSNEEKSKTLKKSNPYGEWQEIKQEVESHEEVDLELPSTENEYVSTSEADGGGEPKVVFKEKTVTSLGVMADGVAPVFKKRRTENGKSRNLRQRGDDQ
# Chain of UniProt Q9NP79 (Q9NP79 whole entry, looked up): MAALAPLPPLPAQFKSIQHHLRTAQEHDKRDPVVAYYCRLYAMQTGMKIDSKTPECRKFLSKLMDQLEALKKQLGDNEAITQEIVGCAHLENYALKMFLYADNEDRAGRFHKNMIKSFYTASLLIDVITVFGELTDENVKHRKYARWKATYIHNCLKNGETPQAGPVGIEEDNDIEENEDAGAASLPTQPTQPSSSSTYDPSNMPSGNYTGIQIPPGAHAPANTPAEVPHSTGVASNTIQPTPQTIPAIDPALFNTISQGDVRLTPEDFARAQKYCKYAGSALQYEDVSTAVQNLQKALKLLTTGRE
# Chain of UniProt Q93008 (Q93008 whole entry, looked up): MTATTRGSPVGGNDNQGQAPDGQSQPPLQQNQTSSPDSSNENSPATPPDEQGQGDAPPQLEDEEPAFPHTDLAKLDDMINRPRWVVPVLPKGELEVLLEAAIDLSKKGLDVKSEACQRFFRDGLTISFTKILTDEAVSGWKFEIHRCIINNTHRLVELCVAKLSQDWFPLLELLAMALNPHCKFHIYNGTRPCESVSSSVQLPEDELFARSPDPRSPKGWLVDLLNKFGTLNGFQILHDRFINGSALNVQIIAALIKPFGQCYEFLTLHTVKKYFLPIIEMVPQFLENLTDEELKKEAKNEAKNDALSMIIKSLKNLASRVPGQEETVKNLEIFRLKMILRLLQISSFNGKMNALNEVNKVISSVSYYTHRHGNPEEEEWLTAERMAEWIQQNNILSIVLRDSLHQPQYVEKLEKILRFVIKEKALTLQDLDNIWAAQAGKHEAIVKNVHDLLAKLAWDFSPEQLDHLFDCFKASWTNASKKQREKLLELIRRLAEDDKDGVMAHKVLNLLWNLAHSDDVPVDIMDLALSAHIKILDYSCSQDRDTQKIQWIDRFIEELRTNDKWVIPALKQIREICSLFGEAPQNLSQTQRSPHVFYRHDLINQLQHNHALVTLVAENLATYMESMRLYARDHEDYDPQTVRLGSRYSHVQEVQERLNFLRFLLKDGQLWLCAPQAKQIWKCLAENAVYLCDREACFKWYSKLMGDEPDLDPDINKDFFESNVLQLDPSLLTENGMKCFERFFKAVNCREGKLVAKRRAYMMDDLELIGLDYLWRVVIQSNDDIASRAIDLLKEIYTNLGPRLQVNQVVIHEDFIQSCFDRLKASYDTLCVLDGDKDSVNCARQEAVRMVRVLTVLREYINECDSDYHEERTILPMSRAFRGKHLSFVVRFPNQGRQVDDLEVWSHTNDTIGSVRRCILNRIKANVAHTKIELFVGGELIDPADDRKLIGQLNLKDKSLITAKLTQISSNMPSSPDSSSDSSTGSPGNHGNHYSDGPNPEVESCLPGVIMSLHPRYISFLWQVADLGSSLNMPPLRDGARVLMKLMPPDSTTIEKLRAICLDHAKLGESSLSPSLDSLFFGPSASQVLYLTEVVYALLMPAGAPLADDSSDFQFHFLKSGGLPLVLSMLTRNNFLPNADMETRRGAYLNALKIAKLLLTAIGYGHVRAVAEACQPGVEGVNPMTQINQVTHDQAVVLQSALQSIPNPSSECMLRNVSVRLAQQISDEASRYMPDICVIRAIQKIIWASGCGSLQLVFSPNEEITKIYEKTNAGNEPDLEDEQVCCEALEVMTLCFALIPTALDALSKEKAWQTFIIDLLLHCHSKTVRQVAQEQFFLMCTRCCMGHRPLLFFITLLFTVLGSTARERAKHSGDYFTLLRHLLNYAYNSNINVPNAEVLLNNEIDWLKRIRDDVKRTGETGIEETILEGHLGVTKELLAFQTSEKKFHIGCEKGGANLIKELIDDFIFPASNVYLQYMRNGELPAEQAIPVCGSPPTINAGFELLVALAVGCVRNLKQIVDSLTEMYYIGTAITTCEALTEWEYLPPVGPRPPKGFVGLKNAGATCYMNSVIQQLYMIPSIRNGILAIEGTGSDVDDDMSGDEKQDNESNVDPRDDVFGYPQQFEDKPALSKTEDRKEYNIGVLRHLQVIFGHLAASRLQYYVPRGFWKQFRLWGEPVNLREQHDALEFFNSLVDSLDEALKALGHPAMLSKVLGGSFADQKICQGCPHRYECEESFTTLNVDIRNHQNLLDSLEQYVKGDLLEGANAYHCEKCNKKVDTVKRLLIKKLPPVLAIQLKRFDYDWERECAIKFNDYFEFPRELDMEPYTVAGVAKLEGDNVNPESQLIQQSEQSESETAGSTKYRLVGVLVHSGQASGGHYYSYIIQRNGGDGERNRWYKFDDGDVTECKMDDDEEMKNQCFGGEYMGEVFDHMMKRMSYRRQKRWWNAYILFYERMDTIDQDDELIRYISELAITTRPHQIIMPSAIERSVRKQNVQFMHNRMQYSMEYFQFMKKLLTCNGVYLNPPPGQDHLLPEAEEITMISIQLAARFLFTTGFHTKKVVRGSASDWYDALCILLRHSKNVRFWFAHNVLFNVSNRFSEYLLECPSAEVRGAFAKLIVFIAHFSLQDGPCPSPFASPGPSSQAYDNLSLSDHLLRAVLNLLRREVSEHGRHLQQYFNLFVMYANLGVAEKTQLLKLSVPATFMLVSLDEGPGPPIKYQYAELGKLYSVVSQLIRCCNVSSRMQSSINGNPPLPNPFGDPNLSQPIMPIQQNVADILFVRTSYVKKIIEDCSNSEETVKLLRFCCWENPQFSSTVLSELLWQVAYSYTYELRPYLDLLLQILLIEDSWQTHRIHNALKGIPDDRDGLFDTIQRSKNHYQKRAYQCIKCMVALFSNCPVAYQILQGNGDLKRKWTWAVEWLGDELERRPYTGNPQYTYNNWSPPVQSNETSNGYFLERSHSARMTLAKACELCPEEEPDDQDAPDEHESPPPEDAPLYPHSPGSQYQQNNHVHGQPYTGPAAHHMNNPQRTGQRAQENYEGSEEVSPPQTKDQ
# Chain of UniProt Q15906 (Q15906 whole entry, looked up): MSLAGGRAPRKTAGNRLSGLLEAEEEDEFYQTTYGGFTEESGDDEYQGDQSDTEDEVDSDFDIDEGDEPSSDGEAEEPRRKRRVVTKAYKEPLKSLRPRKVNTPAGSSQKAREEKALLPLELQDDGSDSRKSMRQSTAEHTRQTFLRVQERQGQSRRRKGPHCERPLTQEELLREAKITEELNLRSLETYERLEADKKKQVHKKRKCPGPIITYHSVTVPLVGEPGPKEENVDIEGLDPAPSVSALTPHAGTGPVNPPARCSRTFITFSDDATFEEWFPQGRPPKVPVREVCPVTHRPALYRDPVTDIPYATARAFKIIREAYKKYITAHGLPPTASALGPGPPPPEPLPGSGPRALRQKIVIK
# Chain of UniProt Q5R3I4 (Q5R3I4 whole entry, looked up): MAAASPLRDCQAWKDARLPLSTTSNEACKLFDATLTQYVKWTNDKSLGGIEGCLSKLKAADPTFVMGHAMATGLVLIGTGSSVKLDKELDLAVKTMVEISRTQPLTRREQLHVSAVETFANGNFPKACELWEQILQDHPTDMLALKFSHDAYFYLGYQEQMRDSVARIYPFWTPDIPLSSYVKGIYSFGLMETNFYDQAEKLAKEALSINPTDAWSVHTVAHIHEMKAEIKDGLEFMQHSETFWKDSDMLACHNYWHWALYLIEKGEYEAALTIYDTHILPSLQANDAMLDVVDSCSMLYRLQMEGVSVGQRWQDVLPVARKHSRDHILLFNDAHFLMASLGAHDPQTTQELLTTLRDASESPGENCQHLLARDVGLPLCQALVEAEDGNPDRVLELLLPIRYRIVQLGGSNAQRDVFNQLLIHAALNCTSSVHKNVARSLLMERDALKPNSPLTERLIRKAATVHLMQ
# Chain of UniProt O95857 (O95857 whole entry, looked up): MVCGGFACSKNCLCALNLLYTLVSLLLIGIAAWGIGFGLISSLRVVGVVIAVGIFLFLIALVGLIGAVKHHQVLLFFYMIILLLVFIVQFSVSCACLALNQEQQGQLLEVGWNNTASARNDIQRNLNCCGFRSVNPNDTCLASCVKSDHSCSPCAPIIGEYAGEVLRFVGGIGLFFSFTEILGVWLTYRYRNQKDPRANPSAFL
# Chain of UniProt Q8WVY7 (Q8WVY7 whole entry, looked up): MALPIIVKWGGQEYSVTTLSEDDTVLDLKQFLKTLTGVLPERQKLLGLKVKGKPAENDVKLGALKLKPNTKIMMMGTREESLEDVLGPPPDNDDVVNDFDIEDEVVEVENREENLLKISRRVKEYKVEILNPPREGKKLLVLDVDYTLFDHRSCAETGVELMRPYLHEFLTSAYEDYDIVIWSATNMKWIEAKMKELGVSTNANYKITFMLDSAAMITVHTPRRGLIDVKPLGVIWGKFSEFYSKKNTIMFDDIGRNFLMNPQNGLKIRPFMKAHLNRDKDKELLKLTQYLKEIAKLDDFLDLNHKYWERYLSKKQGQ
# Chain of UniProt A6NIH7 (A6NIH7 whole entry, looked up): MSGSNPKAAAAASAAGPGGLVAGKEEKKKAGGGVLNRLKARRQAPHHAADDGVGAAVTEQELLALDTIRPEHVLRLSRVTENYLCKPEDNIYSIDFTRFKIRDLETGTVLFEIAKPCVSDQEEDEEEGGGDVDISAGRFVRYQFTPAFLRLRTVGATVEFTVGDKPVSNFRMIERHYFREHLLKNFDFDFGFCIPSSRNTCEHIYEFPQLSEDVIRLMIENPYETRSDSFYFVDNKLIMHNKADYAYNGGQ
# Chain of UniProt Q8N4H5 (Q8N4H5 whole entry, looked up): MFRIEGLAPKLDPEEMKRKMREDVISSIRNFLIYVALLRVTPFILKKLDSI
row,Target,log2 fold change
1,VTA1 (UniProt Q9NP79),-0.075
2,UNC119B (UniProt A6NIH7),-0.016
3,TSPAN13 (UniProt O95857),0.076
4,USP25 isoform 3 (UniProt Q9UHP3),-0.007
5,UHRF1BP1 (UniProt Q6BDS2),-0.001
6,VPS72 isoform 2 (UniProt Q15906),0.05
7,TTC38 (UniProt Q5R3I4),-0.061
8,UBA52 (UniProt P62987),0.265
9,UBE4B isoform 4 (UniProt O95155),0.006
10,UBAP1 isoform 4 (UniProt Q9NZ09),-0.171
11,UCHL5 isoform 3 (UniProt Q9Y5K5),0.069
12,UBE4A isoform 2 (UniProt Q14139),0.013
13,UFM1 (UniProt P61960),-0.164
14,TOMM5 isoform 2 (UniProt Q8N4H5),-0.029
15,VRK2 (UniProt Q86Y07),0.005
16,USP9X (UniProt Q93008),0.012
17,UFM1 isoform 2 (UniProt P61960),-0.069
18,WBP4 (UniProt O75554),0.014
19,TNPO3 (UniProt Q9Y5L0),-0.022
20,UBLCP1 (UniProt Q8WVY7),-0.018
21,TMEM161A (UniProt Q9NX61),-0.133
22,WDR18 (UniProt Q9BV38),-0.037

# Reference: the supplement of paper PMC10849652
